This passage reports PBM binding z-score results from the supplement of paper PMC6555819.

The first assay has as its system PXR:RXRa (NR concentration 270 nM, RXRa partner concentration 90 nM). Briefly: PBM binding z-score (relative to random genomic background probes); higher = stronger binding; sequences stand for … in GC…GCGATTGACAGCGTAGAATGAAGG
The essentials: (§1)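 Each nuclear receptor dimer, without ligand, was incubated for 1 h on custom Agilent 4×180K protein-binding microarrays. Binding was detected with antibodies against each partner (one per run), and scanned fluorescence was regression-normalized. The binding z-scores are referenced to random human genomic background probes.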
The sequence CCTAGTGGGTCAGGAGGTCACACACCGGATATGA returned a PBM binding z-score of 4.62.

CCTACTGGGCAAAAAAGGTCATTGATGCCGATAA: the PBM binding z-score was 4.27.

In turn, TCTAGTTCGTCACGGAGGTCACACACGACGGGTA had a PBM binding z-score of 5.15.

For the sequence CCTAGTTGGTCAAGGTCACGCACGCTATAGGTAC, the PBM binding z-score was 4.64.

The sequence ATATGTAGGTTAGCGGGGGTCATTCAGACTAGGC yielded a PBM binding z-score of 6.34.

Take CCTAGATGGTCAGGAGGTCACACACCGGATATGA: the PBM binding z-score was 4.14.

CCTAGTTGGTCAGGAAGTCACACACCGGATATGA: the PBM binding z-score was 0.246.

CGTCAAAGTTAAAGGTAACGTAACAGAAAGCAGC came in with a PBM binding z-score of 0.394.

For CCTACTGGGCCATTCAGAGGTCACTGATCATATG, the PBM binding z-score came to 3.96.

TAGCCTCGGTCATTCAGGGGCCAGTATAGAAAGC displayed a PBM binding z-score of -0.0122.

CAAACTAGGCCAAGGTCAAAGTCGGTTTGTGCCA had a PBM binding z-score of 4.28.

Take ATCGAAAGGTCGAGTTGAGTATAGAGAAAGGGAA: the PBM binding z-score was found to be 2.74.

CGTCAAAGTTCAAGGTAAAGTAACAGAAAGCAGC returned a PBM binding z-score of 3.99.

Sequence CTATGTAGGTGAAGGGGGTCATTCAGTTTGAAAG came in with a PBM binding z-score of 5.89.

Turning to TCTAGTTGGTCACGGGGGTCACACACGACGGGTA, the PBM binding z-score stood at 5.72.

Take CCTTACGGGTCACTTACAGGTTATAGCATTTGGA: the PBM binding z-score came to 3.37.

In the case of CCTACTGGGCCATTCAGAGGTCATCGATCATATG, the PBM binding z-score was 5.11.

For the sequence CAAAATAGGTCAAGAGGTCAAAGTCCGCTTCCCG, the PBM binding z-score came to 6.31.

The sequence TAGCCTAGGTCATGCGGGTCAGTATAGTGTCGGC gave a PBM binding z-score of 3.67.

In the case of GCTTACGGGTCAAAGGTTAAAGCATGAATAGAAT, the PBM binding z-score was found to be 6.29.

On to CGTCCAAGGTCAAAGGTCAGCGAAGAGATGACGG, for which the PBM binding z-score amounted to 7.19.

ATCGAAAGGTCGACGAGGTGAGAATACACCGTTT returned a PBM binding z-score of 3.29.

CGTCCAAGGGCAATGCTAGGTCAGTGAAAGCATT showed a PBM binding z-score of 1.04.

As for GCTTACGGGTCAAAAGTTATAGCATGAATAGAAT, the PBM binding z-score worked out at 2.94.

As to CCTACTGGGCCACGAAAGGTGATTGATTCAGTGA, the PBM binding z-score was 0.0244.

As for CTATGTAGGTTAAGGGGGTCATTGAGTTTGAAAG, the PBM binding z-score is 6.54.

ATCGAAAGGTCGTGAGGTGAGTTTACAGAAAGGC: the PBM binding z-score is 4.1.

TCTACTTGGTCACGGAGGTCACACACGACGGGTA: the PBM binding z-score is 4.67.

TCGAGTAGGTTACGGGGGCGTTCAGGGATGAAGA returned a PBM binding z-score of 2.69.

Consider TATACAGGATCAAAGGCCAGAGTACGAATGTCGA, for which the PBM binding z-score was 0.0724.

In turn, CCTAGTTGGTCAAGGTCCCACACGCTATAGGTAC yielded a PBM binding z-score of 0.0607.

CCCAGTAGGTTACGAGGGGGCATTCAGTGCGAAT: the PBM binding z-score stood at 4.89.

AGAATGGGGTTATTAAGATCAGGGAATTGCGGTC returned a PBM binding z-score of 2.44.

The sequence ATCGAAAGGTCGTGAAGTGAGTATACAGAAAGGC registered a PBM binding z-score of 2.66.

Take GCTGCTAGGTCAGGTTGGTCAGCTAACGGGTACG: the PBM binding z-score was 0.333.

Consider CCTTACGGGTCACTGACAGCTTATAGCATTTGGA, for which the PBM binding z-score was 2.79.

Sequence AGAATGAGGTTAGCAAAGATCAGGGAAACGCTTG had a PBM binding z-score of 0.442.

In the case of CCTAGTTGGTCAGGGGGTCACACACCGGATATGA, the PBM binding z-score stood at 5.01.

Sequence AGTCGGAGGACAAAGGTCAGAGCTACGCCAGTGA displayed a PBM binding z-score of 3.98.

A further assay relates to PXR homodimer (NR concentration 270 nM). Described as above. A digest of the protocol: as §1
CCTAGTGGGTCAGGAGGTCACACACCGGATATGA returned a PBM binding z-score of 0.774.

As to CCTACTGGGCAAAAAAGGTCATTGATGCCGATAA, the PBM binding z-score was found to be 1.28.

Take TCTAGTTCGTCACGGAGGTCACACACGACGGGTA: the PBM binding z-score worked out at 2.64.

The sequence CCTAGTTGGTCAAGGTCACGCACGCTATAGGTAC showed a PBM binding z-score of 2.27.

In the case of ATATGTAGGTTAGCGGGGGTCATTCAGACTAGGC, the PBM binding z-score amounted to 3.48.

With CCTAGATGGTCAGGAGGTCACACACCGGATATGA, the PBM binding z-score turned out to be 1.76.

Sequence CCTAGTTGGTCAGGAAGTCACACACCGGATATGA yielded a PBM binding z-score of 0.549.

Sequence CGTCAAAGTTAAAGGTAACGTAACAGAAAGCAGC came in with a PBM binding z-score of 0.0362.

CCTACTGGGCCATTCAGAGGTCACTGATCATATG came in with a PBM binding z-score of 0.772.

Consider TAGCCTCGGTCATTCAGGGGCCAGTATAGAAAGC, for which the PBM binding z-score was -0.574.

CAAACTAGGCCAAGGTCAAAGTCGGTTTGTGCCA had a PBM binding z-score of 1.2.

The sequence ATCGAAAGGTCGAGTTGAGTATAGAGAAAGGGAA returned a PBM binding z-score of 0.316.

On to CGTCAAAGTTCAAGGTAAAGTAACAGAAAGCAGC, for which the PBM binding z-score was 2.2.

Regarding CTATGTAGGTGAAGGGGGTCATTCAGTTTGAAAG, the PBM binding z-score was determined as 9.91.

With TCTAGTTGGTCACGGGGGTCACACACGACGGGTA, the PBM binding z-score worked out at 2.32.

The sequence CCTTACGGGTCACTTACAGGTTATAGCATTTGGA showed a PBM binding z-score of 0.26.

Regarding CCTACTGGGCCATTCAGAGGTCATCGATCATATG, the PBM binding z-score is 2.18.

Sequence CAAAATAGGTCAAGAGGTCAAAGTCCGCTTCCCG registered a PBM binding z-score of 2.24.

In turn, TAGCCTAGGTCATGCGGGTCAGTATAGTGTCGGC showed a PBM binding z-score of 1.56.

GCTTACGGGTCAAAGGTTAAAGCATGAATAGAAT: the PBM binding z-score turned out to be 0.364.

Take CGTCCAAGGTCAAAGGTCAGCGAAGAGATGACGG: the PBM binding z-score worked out at 1.93.

ATCGAAAGGTCGACGAGGTGAGAATACACCGTTT had a PBM binding z-score of 0.612.

CGTCCAAGGGCAATGCTAGGTCAGTGAAAGCATT registered a PBM binding z-score of -0.135.

GCTTACGGGTCAAAAGTTATAGCATGAATAGAAT: the PBM binding z-score was 0.168.

In turn, CCTACTGGGCCACGAAAGGTGATTGATTCAGTGA registered a PBM binding z-score of -0.433.

The sequence CTATGTAGGTTAAGGGGGTCATTGAGTTTGAAAG showed a PBM binding z-score of 12.9.

ATCGAAAGGTCGTGAGGTGAGTTTACAGAAAGGC had a PBM binding z-score of 1.52.

Sequence TCTACTTGGTCACGGAGGTCACACACGACGGGTA showed a PBM binding z-score of 2.05.

TCGAGTAGGTTACGGGGGCGTTCAGGGATGAAGA: the PBM binding z-score stood at 1.81.

For the sequence TATACAGGATCAAAGGCCAGAGTACGAATGTCGA, the PBM binding z-score was found to be 0.338.

For CCTAGTTGGTCAAGGTCCCACACGCTATAGGTAC, the PBM binding z-score worked out at 0.41.

The sequence CCCAGTAGGTTACGAGGGGGCATTCAGTGCGAAT registered a PBM binding z-score of 5.08.

Sequence AGAATGGGGTTATTAAGATCAGGGAATTGCGGTC came in with a PBM binding z-score of 1.82.

ATCGAAAGGTCGTGAAGTGAGTATACAGAAAGGC: the PBM binding z-score was 0.278.

GCTGCTAGGTCAGGTTGGTCAGCTAACGGGTACG yielded a PBM binding z-score of -0.532.

The sequence CCTTACGGGTCACTGACAGCTTATAGCATTTGGA showed a PBM binding z-score of -0.111.

Sequence AGAATGAGGTTAGCAAAGATCAGGGAAACGCTTG returned a PBM binding z-score of -0.147.

As for CCTAGTTGGTCAGGGGGTCACACACCGGATATGA, the PBM binding z-score is 1.49.

Take AGTCGGAGGACAAAGGTCAGAGCTACGCCAGTGA: the PBM binding z-score came to 0.166.
